# Reference: ChEMBL document CHEMBL3433997, “St. Jude Leishmania screening dataset” (2016)
# Legend:
# Type in all cases: functional
# [1] = target: Solute carrier family 2, facilitated glucose transporter member 1 (Homo sapiens) (UniProt P11166); assay: ST_JUDE_LEISH: Cytotoxicity at 2uM final concentration against transgenic Leishmania Mexicana promastigotes LmGLUT1 that are glucose transport deficient and complemented with the human glucose transporter GLUT1. Activity is measured by DNA content using SYBR green in vitro
# [2] = target: Hexose transporter 1 (Plasmodium falciparum) (UniProt O97467); assay: ST_JUDE_LEISH: Cytotoxicity at 2uM final concentration against transgenic Leishmania Mexicana promastigotes LmPfHT that are glucose transport deficient and complemented with the Plasmodium falciparum hexose transporter. Activity is measured by DNA content using SYBR green in vitro
# [3] = target: Glucose transporter (Leishmania mexicana) (UniProt O61059); assay: ST_JUDE_LEISH: Cytotoxicity at 2uM final concentration against transgenic Leishmania Mexicana promastigotes LmGT2 that are glucose transport deficient and complemented with the L. Mexicana glucose transporter 2. Activity is measured by DNA content using SYBR green in vitro
# Solute carrier family 2, facilitated glucose transporter member 1 (Homo sapiens), sequence (P11166 whole entry): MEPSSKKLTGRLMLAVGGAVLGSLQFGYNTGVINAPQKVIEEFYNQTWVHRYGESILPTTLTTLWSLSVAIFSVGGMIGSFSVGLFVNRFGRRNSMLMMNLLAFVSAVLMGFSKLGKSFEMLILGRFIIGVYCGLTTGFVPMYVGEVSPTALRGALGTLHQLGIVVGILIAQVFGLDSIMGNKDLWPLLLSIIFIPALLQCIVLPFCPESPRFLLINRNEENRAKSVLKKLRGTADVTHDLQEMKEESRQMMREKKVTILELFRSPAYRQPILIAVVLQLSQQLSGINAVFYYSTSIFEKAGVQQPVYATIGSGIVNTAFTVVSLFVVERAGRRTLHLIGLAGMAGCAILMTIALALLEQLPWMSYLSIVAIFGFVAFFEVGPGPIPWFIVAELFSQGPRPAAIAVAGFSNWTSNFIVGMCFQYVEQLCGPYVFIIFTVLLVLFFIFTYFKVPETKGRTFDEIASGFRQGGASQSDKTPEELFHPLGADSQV
SMILES,inhibition [1] [%],inhibition [2] [%],inhibition [3] [%]
COc1ccc2ncc(C#N)c(CCN3CCC(NCc4ccc5c(c4)NC(=O)CO5)CC3)c2c1,12.7,9.55,8.73
O=C(/C=C/c1ccc(Cl)c(Cl)c1)NCCCCCCN1CCCN(C(=O)Nc2ccc(Cl)c(Cl)c2)CC1,2.36,2.49,-2.06
C[C@H](Cc1ccc(Oc2ccc(C[C@@H](C)NC[C@H](O)c3cccc(Cl)c3)cc2)cc1)NC[C@H](O)c1cccc(Cl)c1,106,104,102
COc1ccc(CC2(c3ccc(F)cc3)N=C(N)N(CCCc3cccnc3)C2=O)cc1 (stereo unspecified),2.7,1.49,2.08
COc1ccc(C2C(C(=O)Nc3ccc(C)cc3Br)c3ccccc3C(=O)N2C)cc1 (stereo unspecified),3.32,2.08,0.83
O=C(/C=C/c1cccc2ccccc12)NCCCCCN1CCC(c2c[nH]c3ccccc23)CC1,0.55,1.35,2.9
CS(=O)(=O)c1ccccc1CNC(=O)c1ccc(-c2cccc(-c3nc4cc(C(F)(F)F)ccc4[nH]3)c2)cc1,2.96,2.74,2.22
CCCCCCN(CCCCCC)CC(O)c1c(OC)ccc2ccccc12 (stereo unspecified),3.35,5.37,5.56
O=C(Nc1nc2ccc(Cl)cc2s1)c1csnn1,-1.77,-1.39,-5.77
COC(=O)CCn1c(C2CCN(CC3CCC(NC(=O)/C=C/c4ccc(Cl)c(Cl)c4)CC3)CC2)nc2ccccc21 (stereo unspecified),0.97,2.03,3.04
COc1ccc(OCCCN2CCN(CC(c3ccc(F)cc3)N3CCN(C(C)C)CC3)CC2)c2ccccc12 (stereo unspecified),5.57,5.69,5.07
Cn1ncc2c3c(CCN4CCC(NCc5cc6c(cn5)OCCO6)CC4)c(Cl)cnc3ccc21,1.09,1.93,-0.85
COc1ccc(-n2ccnc2)cc1CNC1CCN(CC2Cn3c(=O)ccc4ccc(F)c2c43)CC1 (stereo unspecified),4.7,4.54,5.24
COc1nc2c(CCN3CC[C@H](NCc4ccc5c(c4)NC(=O)CO5)[C@H](O)C3)c(Cl)cnc2cc1F,6.64,7.74,4.24
NS(=O)(=O)c1ccc(CNC(=O)c2cnc3c(O)cccc3c2Nc2cccc(NC(=O)c3ccc(Cl)c(Cl)c3)c2)cc1,5.22,5.59,5.34
Fc1ccc2[nH]c(-c3ccc(-c4ccc(CN5CCN(c6cnccn6)CC5)cc4)s3)nc2c1,2.41,1.2,0.86
Cc1cc2nc(-c3ccc(SCC(=O)Nc4ccc5c(c4)OCCO5)nc3)[nH]c2cc1C,0.8,-0.74,-4.17
